The text below walks through data of ChEMBL document CHEMBL1157539, “Thousands of chemical starting points for antimalarial lead identification” (Nature, 2010).

Type in all cases: functional
Experiment [1] has as its system Plasmodium falciparum. Nature of the experiment: GSK_TCMDC: Inhibition of Plasmodium falciparum 3D7 in whole red blood cells, using parasite LDH activity as an index of growth. Test compounds present at 2uM.
Experiment [2] relates to Plasmodium falciparum. The experiment can be described thus: GSK_TCMDC: Inhibition of Plasmodium falciparum Dd2 in whole red blood cells, using parasite LDH activity as an index of growth. Test compounds present at 2uM.
Another experiment relates to HepG2. Nature of the experiment: GSK_TCMDC: Percent inhibition of human HepG2 cell line. Test compounds present at 10uM.

With `COc1ccc2nccc([C@@H](O)CN3CCC(NCc4cc5ccccc5s4)CC3)c2c1.O=C(O)C(=O)O`, the Inhibition amounted to 97% with Plasmodium falciparum [1], 53% in the experiment on Plasmodium falciparum [2] and 8% in the experiment on HepG2.

As to `CCCCCCCCCCNCC(O)c1ccc(O)c(C(=O)OC)c1` (centres undefined), the Inhibition with Plasmodium falciparum [1] is 97%; with Plasmodium falciparum [2], 97%; with HepG2, 3%.

On to `CCNc1cc(C(=O)N[C@@H](Cc2ccccc2)[C@H](O)CNC2(CC(C)C)CC2)cc(N2CCCCS2(=O)=O)c1.Cl`, for which the Inhibition was found to be 87% in the experiment with Plasmodium falciparum [1], 29% in the experiment with Plasmodium falciparum [2] and 0% with HepG2.

For the compound `CCN(CCCN1CCCCC1)c1cc(C)nc(Nc2ccc(C)cc2)n1.O=C(O)C(F)(F)F`, the Inhibition amounted to 100% in the experiment with Plasmodium falciparum [1], 10% in the experiment with Plasmodium falciparum [2] and 17% with HepG2.

On to `CO/C(=C\C=C\c1cc2cc(Cl)c(Cl)cc2[nH]1)C(=O)NCC(C)(C)CN(C)C`, for which the values for the Inhibition with Plasmodium falciparum [1], with Plasmodium falciparum [2] and with HepG2 were 81%, 27% and 35%, respectively.

As to `COc1ccc2nccc(NC(=O)OC3CCC(NCc4ccc5c(n4)NC(=O)CS5)CC3)c2c1` (centres undefined), the Inhibition is recorded as 98% in the experiment with Plasmodium falciparum [1], 39% in the experiment on Plasmodium falciparum [2] and 9% with HepG2.

For `O=C(Nc1ccc(Cl)cc1)c1cccc(CN2CCCN(Cc3cccc(O)c3)CC2)c1.O=C(O)C(F)(F)F`, the figures for the Inhibition in the experiment with Plasmodium falciparum [1], with Plasmodium falciparum [2] and in the experiment with HepG2 were 98%, 43% and 14%, respectively.

`Cc1nc(C)c(CC(=O)Nc2cccc(-c3cccc(-c4nc5cccc(C)c5[nH]4)c3)c2)s1`: the Inhibition in the experiment on Plasmodium falciparum [1] worked out at 92%; with Plasmodium falciparum [2], 35%; with HepG2, 43%.

As for `O=C1c2ccccc2C(=O)N1CCOc1c(Br)cc(Br)cc1CNCCCNc1cc(=O)c2ccccc2[nH]1`, the figures for the Inhibition with Plasmodium falciparum [1], in the experiment on Plasmodium falciparum [2] and in the experiment on HepG2 were 92%, 12% and 10%, respectively.

Regarding `CS(=O)(=O)Cc1ccc(Nc2nccc(-c3c(-c4cccc(NC(=O)c5c(F)cccc5F)c4)nn4ncccc34)n2)cc1`, the Inhibition in the experiment with Plasmodium falciparum [1] amounted to 97%; with Plasmodium falciparum [2] it was 93%; in the experiment on HepG2, 86%.

Regarding `Br.N=C1N=C(N)NC2(CCCCC2)N1OCCCOc1cccc2ccccc12`, the Inhibition is recorded as 95% in the experiment on Plasmodium falciparum [1], 96% with Plasmodium falciparum [2] and 67% in the experiment with HepG2.

`COc1ccc(CNc2nc(Nc3cccc(C#N)c3)nc(Nc3cccc(C#N)c3)n2)cc1Cl`: the Inhibition with Plasmodium falciparum [1] is 100%; in the experiment with Plasmodium falciparum [2], 83%; in the experiment on HepG2, 0%.

On to `Cc1ccc(/C=C/C(=O)N2CCC(CCN3CCC(c4c[nH]c5ccccc45)CC3)CC2)cc1C`, for which the values for the Inhibition with Plasmodium falciparum [1], in the experiment on Plasmodium falciparum [2] and with HepG2 were 94%, 5% and 50%, respectively.

Take `CC[C@H](N/C(=N\c1cccc(Cl)c1Cl)Nc1ccc(C#N)cc1O)c1ccccc1`: the Inhibition in the experiment on Plasmodium falciparum [1] amounted to 91%; with Plasmodium falciparum [2], 71%; in the experiment with HepG2, 0%.

As to `COc1cc2s/c(=N\C(=O)c3cccc([N+](=O)[O-])c3)n(C)c2cc1OC`, the values for the Inhibition in the experiment with Plasmodium falciparum [1], in the experiment on Plasmodium falciparum [2] and with HepG2 were 92%, 79% and 5%, respectively.

Turning to `O=C(CCc1c[nH]cn1)Nc1ccc(-c2ccc(-c3nc4ccccc4[nH]3)cc2)cc1`, the Inhibition with Plasmodium falciparum [1] turned out to be 98%; in the experiment with Plasmodium falciparum [2] it was 70%; with HepG2 it was 46%.

As to `CCCCn1c(Sc2ccc(C#N)c([N+](=O)[O-])c2)nnc1-c1cc(OC)cc(OC)c1`, the Inhibition with Plasmodium falciparum [1] is reported as 94%; with Plasmodium falciparum [2], 70%; in the experiment with HepG2, 7%.

Take `C[C@H](Cc1ccc(OCCCCCOc2ccc(C[C@@H](C)NC[C@H](O)c3cccc(Cl)c3)cc2)cc1)NC[C@H](O)c1cccc(Cl)c1.Cl`: the figures for the Inhibition in the experiment on Plasmodium falciparum [1], in the experiment on Plasmodium falciparum [2] and in the experiment on HepG2 were 99%, 100% and 99%, respectively.

Consider `Br.CCCC1N=C(N)N=C(N)N1c1cccc([N+](=O)[O-])c1` (centres undefined), for which the Inhibition in the experiment with Plasmodium falciparum [1] was 96%; with Plasmodium falciparum [2] it was 1%; in the experiment with HepG2, 0%.

As to `O=C(/C=C/c1ccc(Cl)c(Cl)c1)NCCCCCN1CCCC(C(=O)Nc2ccc(F)c(Cl)c2)C1` (centres undefined), the Inhibition came out at 99% with Plasmodium falciparum [1], 2% with Plasmodium falciparum [2] and 28% with HepG2.

`COC(=O)/C=C/c1ccc(CCC(C)NCC(O)c2cccc(Cl)c2)cc1` (centres undefined): the values for the Inhibition with Plasmodium falciparum [1], with Plasmodium falciparum [2] and with HepG2 were 94%, 77% and 5%, respectively.

For the compound `CCc1cc(Br)c(CNCCCNc2cc(=O)c3ccccc3[nH]2)s1.Cl`, the Inhibition was determined as 90% with Plasmodium falciparum [1], 45% with Plasmodium falciparum [2] and 6% with HepG2.

For `O=C(O)c1ccc(NC(=O)C2CC(=O)N(Cc3ccc(Cl)cc3)C(=Nc3ccc(Cl)cc3)S2)cc1` (centres undefined), the figures for the Inhibition in the experiment with Plasmodium falciparum [1], with Plasmodium falciparum [2] and in the experiment with HepG2 were 99%, 95% and 0%, respectively.

Turning to `CC(O)C1CCCCN1C(=O)c1cccc(-c2cccc(-c3nc4ccccc4[nH]3)c2)c1` (centres undefined), the Inhibition was determined as 99% in the experiment with Plasmodium falciparum [1], 76% in the experiment with Plasmodium falciparum [2] and 20% in the experiment on HepG2.

With `CCN(CC)CCCC(C)Nc1c2ccccc2nc2c1ccc1ccccc12.Cl` (centres undefined), the values for the Inhibition with Plasmodium falciparum [1], in the experiment on Plasmodium falciparum [2] and with HepG2 were 96%, 34% and 18%, respectively.

Regarding `Cl.O=C(/C=C/c1ccc(Cl)cc1)Nc1ccc2nc(CN3CCCC3)ccc2c1`, the values for the Inhibition with Plasmodium falciparum [1], in the experiment on Plasmodium falciparum [2] and with HepG2 were 85%, 30% and 47%, respectively.

For the compound `O=C(Nc1cccc(CN2CCN(C(=O)c3cccc(Cl)c3)CC2)c1)c1cccs1.O=C(O)C(F)(F)F`, the values for the Inhibition in the experiment with Plasmodium falciparum [1], in the experiment with Plasmodium falciparum [2] and with HepG2 were 94%, 94% and 17%, respectively.

For the compound `CCOc1ccc(C(=O)N2CCOC(CCN3CCC4(CCc5ccccc54)CC3)(c3ccc(Cl)c(Cl)c3)C2)cc1` (centres undefined), the Inhibition in the experiment on Plasmodium falciparum [1] came to 81%; in the experiment with Plasmodium falciparum [2], 25%; in the experiment on HepG2, 25%.

The term Inhibition denotes the percentage by which the read-out fell short of the control. Lower therefore signals little suppression.
